Most compounds without a hit are left out; they make up all but 7.3% or so of the library.
ELG1 genotoxic = qHTS screen for small molecules that induce genotoxicity in human embryonic kidney (HEK293T) cells expressing luciferase-tagged ELG1; HEK293T ELG1-luciferase reporter, luminescence, 16 h; Potency, µM (series often up to 46 µM), most hits filed as activators; actives 1.3% (n = 330,000); further: nearly all actives have a fitted effect of over 60% in size
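DMSO vehicle served as control against compound-treated ELG1-luciferase HEK293T cells; exposure lasted 16 hr at 37 °C and 5% CO2, followed by ONE-Glo luminescence detection after 30 min.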
SMN2 splice enh = qHTS Assay for Enhancers of SMN2 Splice Variant Expression; actives 2.8% (n = 210,000); HEK293 SMN2-luciferase splicing reporter, luminescence, 30-36 h; Potency, µM (highest dose often 46.1 µM), actives largely listed as activators; further: nearly all actives have a fitted effect of over 55% in size
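HEK293 cells carry an SMN2 minigene-luciferase reporter in which exon 7 inclusion puts luciferase in frame. Cells were seeded at 2000 cells/well, attached for 10-12 hours, then exposed to compounds for 30-36 hours at 37C before ONE-Glo luminescence.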
NPC1 promoter act = qHTS Assay for NPC1 Promoter Activators; Huh7 NPC1 promoter luciferase reporter, 24 h; Potency, µM (series often up to 9.22 µM), hits mostly activators; actives 2.4% (n = 320,000); AID 485313, 2010; further: nearly all actives have a fitted effect of over 60% in size
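Cells: Huh7 expressing luciferase under the NPC1 promoter, 1500/well. Seeded 2 h, compound added, incubated 24 h at 37 °C. Luciferase reagent, 10 min ambient, then luminescence.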
uPA generation = qHTS for Inhibitors of Cell Surface uPA Generation | actives 0.31% (n = 330,000) | AID 540303, 2011 | cell surface uPA generation assay, qHTS | Potency, µM (top dose mostly 38.3 µM), hits mostly inhibitors; active means well fitted inhibition curve with a large enough effect; inconclusive means small, poorly fitted or top-dose-only effect; inactive means no such curve, though single readings can be large or run the other way; tested in mouse RAW 264.7 cells; further: nearly all actives have a fitted effect of over 55% in size
Rab9 promoter act = qHTS Assay for Rab9 Promoter Activators. Huh7 Rab9 promoter-luciferase reporter, luminescence, 24 h. Potency, µM (highest dose often 9.22 µM), actives largely listed as activators. actives 2.8% (n = 320,000). AID 485297, 2010; further: nearly all actives have a fitted effect of over 60% in size
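Cell-based reporter: Huh7 stable for Rab9 promoter-driven luciferase, plated in reduced-serum medium with 10% FBS at 1500 cells/well, compound-treated 24 h at 37 °C, luminescence read after 10 min reagent.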
FLuc counter = qHTS profiling assay for firefly luciferase inhibitor/activator using purifed enzyme and Km concentrations of substrates (counterscreen for miR-21 project). Luciferin 4-monooxygenase (Photinus pyralis), P08659. purified FLuc, Km substrates, luminescence inhibition. Potency, µM (top dose mostly 57.5 µM), hits mostly inhibitors. actives 6.9% (n = 360,000). AID 588342, 2011; further: nearly all actives have a fitted effect of over 55% in size
Target sequence (P08659 whole entry, looked up): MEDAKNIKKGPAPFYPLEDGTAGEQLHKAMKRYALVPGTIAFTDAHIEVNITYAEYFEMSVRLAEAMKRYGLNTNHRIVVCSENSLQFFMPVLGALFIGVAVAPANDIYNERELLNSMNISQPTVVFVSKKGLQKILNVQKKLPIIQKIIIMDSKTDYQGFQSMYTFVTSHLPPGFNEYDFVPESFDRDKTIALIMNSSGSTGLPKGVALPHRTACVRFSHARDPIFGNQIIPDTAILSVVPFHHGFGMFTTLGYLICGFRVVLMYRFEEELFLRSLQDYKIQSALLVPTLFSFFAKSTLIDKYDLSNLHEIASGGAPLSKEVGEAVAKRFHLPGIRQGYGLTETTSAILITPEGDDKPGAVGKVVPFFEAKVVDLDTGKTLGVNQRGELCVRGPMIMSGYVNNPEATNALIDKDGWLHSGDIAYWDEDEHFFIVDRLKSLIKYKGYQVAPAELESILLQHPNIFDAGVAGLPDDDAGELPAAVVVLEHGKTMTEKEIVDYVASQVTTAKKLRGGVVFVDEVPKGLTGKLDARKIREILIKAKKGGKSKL
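Purified P. pyralis luciferase (10nM final) with 10uM D-luciferin and 10uM ATP (Km levels) in 50mM Tris acetate pH 7.5, 10mM Mg acetate, 0.01% Tween-20, 0.05% BSA; qHTS 6-point titration, ~60 µM downward; luminescence read.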
A number is an active result; i = inactive; ? = inconclusive; nt = no result given; ! = not confirmed by another sample; [ ] = remark or other dose. Unless noted, the call rests on the fitted dose curve; in most records, active means well fitted curve in the direction sought with a large enough effect; inconclusive means small, poorly fitted or top-dose-only effect, or another doubt; inactive means no such curve, though single readings can be large; an effect the other way counts as inactive or inconclusive.

SMILES	ELG1 genotoxic	SMN2 splice enh	NPC1 promoter act	uPA generation	Rab9 promoter act	FLuc counter
Cc1cccc(N2CCN(c3nc4ccc(C)cc4n4cnnc34)CC2C)c1 (configuration not stated)	nt	i	nt	nt	nt	i
CCOC(=O)Cn1c(=O)c(F)cn(Cc2ccc(OC)c([N+](=O)[O-])c2)c1=O	i	nt	i	i	i	i
CCC1CCCCN1C(=O)CCS(=O)(=O)c1ccc2c(c1)CCN2C(C)=O (configuration not stated)	i	nt	i	i	i	i
NS(=O)(=O)c1ccc(N/C=C\C(=O)c2ccc3ccccc3c2)cc1	i	i	i	i	i	i
O=C(CC(c1cccs1)N1Cc2ccccc2C1=O)Nc1ccc(Cl)cc1 (configuration not stated)	nt	nt	nt	nt	nt	i
COc1ccc(/C(N)=N/OC(=O)CSc2ccc(C)cc2)cc1	i	i	i	nt	i	?
Nc1ccc(S(=O)(=O)O)cc1	nt	i	nt	nt	nt	nt
Cc1ccnc(NC(=O)COC(=O)c2ccc(F)cc2F)n1	i	nt	i	i	i	i
CN(Cc1cccc2cnccc12)C(=O)c1cc(COc2ccc(F)cc2Cl)on1	i	nt	i	i	i	?
O=C(c1nc2ccc(Cl)cn2c1CNCCc1cnccn1)N1CCCCCCC1	i	nt	i	i	i	i
CCCCOc1ccc(C2c3c(oc4ccc(C)cc4c3=O)C(=O)N2CCCN(C)C)cc1OCC (configuration not stated)	nt	i	nt	nt	nt	i
CCOc1ccc(CCNC(=O)c2c(C)oc3ncn(CC(C)C)c(=O)c23)cc1OCC	nt	nt	nt	nt	nt	i
Cn1c(COc2ccccc2)nnc1SCC(=O)Nc1ccc(N2CCOCC2)cc1	i	nt	i	i	i	?
N#Cc1ccc(/C=N/NC(=O)c2cc(-c3cccs3)nc3ccccc23)cc1	i	i	i	i	i	6.7µM
Cc1cccc(Nc2nnc(SCC(=O)Nc3ccccc3[N+](=O)[O-])s2)c1	i	i	i	i	i	7.6µM
CC1(c2ccc(Cl)cc2)CC(C)(C)N(C(=O)c2cccc(F)c2)c2ccccc21 (configuration not stated)	nt	i	nt	nt	nt	i
O=C(COc1ccccc1)Nc1nnc(S(=O)(=O)Nc2ccccc2)s1	i	nt	i	i	i	1.51µM!
COc1cc(/C=C(\C#N)c2nc3ccccc3s2)cc([N+](=O)[O-])c1O	i	i	i	i	i	8.5µM
CN(c1cccc(NC(=O)Nc2cccc(Cl)c2)c1)S(C)(=O)=O	i	i	i	i	i	17µM
O=C(Nc1ccccc1)n1ccc(-c2ccc(-n3ccnc3)cc2)n1	i	?	i	nt	?	?
COc1ccc(/C=N\NC(=O)c2ccc(=O)[nH]n2)cc1O	i	i	i	i	i	i
COc1ccc(-c2csc(N3CCC(c4ccccc4)C3)n2)cc1 (configuration not stated)	i	i	?	i	?	4.26µM
CCOc1ccc(C(=O)Nc2ccc(N3CCN(C)CC3)cc2)cc1	i	nt	i	i	i	12µM
COc1ccc(OC)c(NC(=O)c2cn3c4c(ccc(Cl)c4c2=O)OC(C)C3)c1 (configuration not stated)	nt	nt	nt	nt	nt	i
CC1CCN(S(=O)(=O)c2cc([N+](=O)[O-])ccc2Cl)CC1	i	i	i	7.9µM	i	i
SMILES	ELG1 genotoxic	SMN2 splice enh	NPC1 promoter act	uPA generation	Rab9 promoter act	FLuc counter
Cc1ccc(-c2nnn3c2nc(N2CCC(C)CC2)c2ccccc23)cc1	nt	i	nt	nt	nt	i
Cc1sc2ncnc(N=Nc3c(O)[nH]c4ccccc34)c2c1C	i	i	i	i	?	0.85µM
COc1ccc(NC(=O)N2CC[C@@]3(CCCN(C(C)=O)C3)C2)cc1	nt	i	nt	nt	nt	nt
Cc1cc(N2CCC(C)CC2)n2ncc(-c3ccccc3)c2n1	0.41µM	i	0.35µM	i	0.32µM	0.76µM
O=C(Nc1ccc(Cl)c(C(F)(F)F)c1)c1cc2nc(-c3ccc4c(c3)OCO4)cc(C(F)(F)F)n2n1	nt	i	nt	nt	nt	i
O=C1c2ccccc2C(=O)N1CSc1nnc(Nc2ccccc2)s1	i	i	i	i	?	i
COc1ccc(CNC(=O)c2ccc(CS(=O)Cc3ccccc3Cl)o2)cc1 (configuration not stated)	nt	nt	nt	nt	nt	i
CC1C(=O)N2CCCc3cc(S(=O)(=O)N4CCN(c5ccc(F)cc5)CC4)cc1c32 (configuration not stated)	i	nt	i	i	i	i
Cc1ccc(/C(N)=N/OC(=O)N2CCOCC2)cc1	i	i	i	?	i	?
Cc1nn(-c2ccc(C(=O)O)cc2)c(N)c1-c1ccccc1	?	11.2µM	?	i	?	3.01µM
Cc1nnc2n(c1=O)N=C(c1ccc(Cl)cc1)CS2	i	2µM	1µM	i	0.5µM	i
Cc1ccc2nc(NC(=O)CCCC(=O)O)sc2c1	i	i	i	?	i	5.4µM
O=C(c1cc(-c2cccs2)on1)N1CCN(c2ccccc2)CC1	i	i	i	?	i	17µM
Cc1ccc(/C(N)=N/OC(=O)CSc2ccccc2)cc1	?	11µM	2.5µM	i	3.5µM	1.7µM
Cc1ccc(-c2nc3ccccc3[nH]2)cc1NC(=O)c1ccc2c(c1)OCO2	i	i	?	i	i	10.7µM
Cc1ccc(NC(=O)/C=C/c2ccccc2)c(Br)c1	nt	8.9µM	nt	nt	nt	2.7µM
Cc1cc(C)cc(CC2CC(=O)N(c3nc(C)cc(C)n3)C2=O)c1 (configuration not stated)	i	i	i	i	?	21µM
CCOc1cc(CNC(=O)c2ccc3nc(CCc4ccccc4)oc3c2)ccc1OC	nt	nt	nt	nt	nt	i
CCc1nnc(NS(=O)(=O)c2ccc(Nc3ccc([N+](=O)[O-])c4nonc34)cc2)s1	i	i	i	i	i	15.1µM
CCN1C(=O)c2cccc3c(NC(=O)c4ccc(S(=O)(=O)N5CCOCC5)cc4)ccc1c23	?	?	i	i	i	i
CCCCCc1ccc(-c2nnc(N)s2)cc1	?	nt	i	i	?	21.3µM
COc1ccccc1C(=O)Nc1cc2cc(Br)ccc2oc1=O	i	?	i	i	?	i
c1coc(-c2ccc3ncnc(NCc4cccs4)c3c2)c1	nt	nt	i	nt	i	i
COc1ccccc1C(=O)Nc1nnc(SCC(=O)NC2CCCC2)s1	2.3µM	nt	0.63µM	i	nt	4.8µM
O=C/C(=C\Nc1ccccn1)c1nc2cc(Cl)ccc2o1	i	?	i	i	i	?
SMILES	ELG1 genotoxic	SMN2 splice enh	NPC1 promoter act	uPA generation	Rab9 promoter act	FLuc counter
O=C(Nc1ccccc1)c1ccc(-c2ccccc2C(F)(F)F)o1	i	i	i	i	i	16.9µM
COc1cccc(/C=N/Nc2ncccc2[N+](=O)[O-])c1OC	0.291µM	nt	?	i	i	0.301µM
COC(=O)/C=C1\S/C(=N/NC(=O)c2ccccc2)NC1=O	i	?	i	i	i	?
Cn1c(N)c(C(=O)COc2ccc(C#N)cc2)c(=O)n(C)c1=O	i	i	i	i	i	i
COc1cc(NC(=O)COc2cc(O)c3c(c2)OC(C)(C)CC3=O)cc(OC)c1OC	i	nt	i	?	i	?
COc1ccccc1C(=O)N1c2ccccc2C(C)(c2ccc(Cl)cc2)CC1(C)C (configuration not stated)	nt	i	nt	nt	nt	i
CCc1ccc(C(=O)Nc2nc3ccccc3[nH]2)cc1	?	nt	0.1µM	i	?	0.11µM
